Laboratory results published in PubChem BioAssay (NCI).
Compounds without any hit were thinned out: in the full panel of roughly 83,000, 20% have a hit.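 Single-dose data. Exposure time 48 hours. Values below 10 considered active.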 A number with no mark means an inactive call. The source made the active and inactive calls.

system: CCRF-CEM leukemia; assay: NCI-60 one-dose screen, 48 h (100 = growth as untreated, 0 = no growth, -100 = all killed); details: 10 µM unless noted
Procedure: Growth inhibition of the CCRF-CEM human tumor cell line is measured as a screen for anti-cancer activity. Cells are grown in 96 well plates and exposed to the test compound for 48 hours. Compounds are tested at a single concentration, which is 10^-5 M for most compounds. The reported endpoint is percent growth (GI% or GIPRCNT), where numbers from 0 - 100% represent growth inhibition, and numbers from -100% - 0 represent cell death. For example, a value of 40 represents 60% growth inhibition. A value of 0 means no net growth occurred over the course of the experiment. A value of -40 indicates 40% of cells at the beginning of the experiment died by the end of the experiment. A value of -100 means all cells are dead at the end of the experiment.
NCI-60 Human Tumor Cell Lines Screen was performed using the standard one-dose NCI protocol, which is described in more detail at https://dtp.cancer.gov/discovery_development/nci-60/default.htm.
Compounds with GIPRCNT values below 10 were considered active. Activity score was based on GIPRCNT using the following formula: […]
Score is 0 for GIPRCNT values of 100 or above, 50 for GIPRCNT values of 0, and 100 for GIPRCNT values of -100.

| SMILES | growth |
| --- | --- |
| Cc1nc2ccccc2c(/C=C/c2ccc(Cl)cc2)c1C(=O)/C=C/c1ccc(F)cc1 | 6.9% (active) |
| COc1cccc(/C=C/C(=O)c2c(C)nc3ccccc3c2/C=C/c2ccc(C)cc2)c1OC | 16.6% |
| COC(=O)[C@]12CC[C@@H](C)[C@H](C)[C@@H]1C1=CC[C@@H]3[C@@]4(C)C(C=O)=C[C@@](C)(COC(=O)c5ccco5)C4=CC[C@@]3(C)[C@]1(C)CC2 | 4.27% (active) |
| CCCCCCCCCCCCCCCCCCOc1ccc(CC(=O)OCC[N+]2(C)CCCC2)cc1 | 99.1% |
| COc1cc(OC)cc(C2CC(=O)Nc3c2c(C)nn3-c2nc3ccccc3[nH]2)c1 (stereo not given) | 4.69% (active) |
| CC(C)CC(NC(=O)CN(Cc1ccccc1)S(C)(=O)=O)C(=O)O (stereo not given) | 98.2% |
| NC(N)=NN=C(c1ccccc1)c1ccccc1 | 27.7% |
| Cc1nn(-c2ccccc2)c(Cl)c1/C=C(/NC(=O)c1ccccc1)c1nc2ccccc2[nH]1 | 86.5% |
| COc1cc2ncn3c(=O)c4c5c(sc4nc3c2cc1OC)CCCC5 | 137% |
| CCc1ccccc1NC(=O)/C(C#N)=C/c1ccc(OC)cc1 | 84.7% |
| NC(=O)c1ccc[n+]([C@@H]2O[C@H](COP(=O)([O-])OP(=O)(O)OC[C@H]3O[C@@H](n4cnc5c(N)ncnc54)[C@H](O)[C@@H]3O)[C@@H](O)[C@H]2O)c1 | 95.4% |
| COc1ccc(C(=O)Nn2c(NCC(=O)N3c4ccccc4Sc4ccccc43)nnc2-c2ccc(O)cc2)cc1 | 110% |
| Cc1cc(=O)oc2c1ccc1oc(C#N)c(C)c12 | 6.77% (active) |
| COc1ccc2c(c1)C(=O)/C(=C/c1ccc(OCC(=O)Nc3nccs3)cc1)O2 | -73.8% (active) |
| Cc1cc(/C=C\c2ccc3ccccc3[n+]2C)c(O)c2ncccc12 | 25.6% |
| CC(C)(C)n1cc(-c2ccnc(NCCCNS(=O)(=O)c3ccccc3)c2)c(-c2ccccc2)n1 | 42.6% |
| O=c1c2cc(F)ccc2sc2c(NCCN3CCCCC3)nc3ccccc3c12 | 44.3% |
| CC1(C)CC(=O)C2=C(C1)N(c1ccc(OC(F)(F)F)cc1)C(N)=C(C#N)C2c1ccc(Cl)cc1 (stereo not given) | 96.5% |
| N#Cc1c2c(nn(-c3ccccc3)c1=O)C(O)=C([N+](=O)[O-])C(c1ccccc1)C2 (stereo not given) | 58% |
| COc1ccc(Nc2nnc(SCc3ccccc3F)s2)cc1 | 76.4% |

| SMILES | growth |
| --- | --- |
| COc1ccc2[nH]c(O)c(C(=Nc3ccc(N(C)C(=O)CN4CCN(C)CC4)cc3)c3ccccc3)c2c1 | 23.2% |
| C[C@H]1[C@H]2[C@H]3CC[C@@H]4[C@@]5(C)C/C(=C/c6cccnc6)C(=O)C(C)(C)[C@@H]5CC[C@@]4(C)[C@]3(C)CC[C@]23CO[C@]1(C)[C@@H](C(=O)/C=C\c1cccnc1)C3 | 17.9% |
| COc1cccc(-c2nn(-c3ccccc3)cc2-c2ccnc(NCCNC(=O)c3ccccc3)c2)c1 | 48.7% |
| COc1ccc(/C=N\NC(=O)c2cc(-c3ccc(Br)cc3)n(-c3ccc(S(N)(=O)=O)cc3)n2)cc1 | 55.6% |
| CC(=O)O[C@]1(C(C)=O)CCC2C3C[C@H](C)C4=CC(=O)CC[C@]4(C)C3CC[C@@]21C (stereo not given in full) | 81.8% |
| COCCN(C(=O)c1ccc(F)cc1F)c1c(N)n(Cc2ccccc2)c(=O)[nH]c1=O | 94.5% |
| CC(=O)C(C)Cc1cc2c(cc1C)C(C)(C)CCC2(C)C (stereo not given) | 121% |
| Cc1ccc(N2CCN(C(=S)c3cccs3)CC2)cc1 | 95.3% |
| COC(=O)/C=C1\S/C(=N\NS(=O)(=O)c2ccc(C)cc2)N(c2ccccc2)C1=O | 101% |
| COc1cccc(-c2nn(-c3ccccc3)cc2-c2ccnc(NCCNC(=O)Nc3ccccc3)c2)c1 | 54.7% |
| CCCCCc1nc2c(c3c1CCCC3)CCCC2 | 59.9% |
| COc1cccc(-c2nn(-c3ccccc3)cc2-c2ccnc(NCCCNC(=O)c3ccc(F)cc3)c2)c1 | 38.6% |
| Cc1ccc(S(=O)(=O)n2cc(CNc3ccc(N4CCOCC4=O)cc3)c3ccccc32)cc1 | 53.5% |
| COC(=O)CCC1=C(C)C2=NC1=CC1=NC(=CC3=NC(=Cc4[nH]c(/c(=C(/C)O)c4C)=C2)C(C(C)=O)=C3C)C(C)=C1CCC(=O)OC | 101% |
| O=C(/C=C/c1ccc(Cl)nc1)c1ccc(Cl)cc1Cl | 7% (active) |
| COc1ccc2c(c1)C(=O)/C(=C/c1cccc(OCC(=O)Nc3nc(C)c(C)s3)c1)O2 | -69.6% (active) |
| COc1cccc(-c2nc3sccn3c2-c2ccnc(NCCNS(=O)(=O)c3cccc(Cl)c3)c2)c1 | 24% |
| c1csc(-c2c3ccc(=[N+]4CCCCC4)cc-3oc3cc(N4CCCCC4)ccc23)c1 | -19.7% (active) |
| CCN(CCNc1ccc(C)c2sc3ccccc3c(=O)c12)CC(C)(C)O | 39.9% |
| C[C@H]1[C@H]2[C@H]3CC[C@@H]4[C@@]5(C)C/C(=C/c6ccco6)C(=O)C(C)(C)[C@@H]5CC[C@@]4(C)[C@]3(C)CC[C@]23CO[C@]1(C)[C@@H](C(=O)/C=C\c1ccco1)C3 | 100% |
